Our source for the activity values is PubChem BioAssay AID1347421 (Sanford-Burnham Center for Chemical Genomics, 2020).

Structures are written as SMILES. Whole data set: some 1,500 compounds, median “activity” near 2, cut for the lowest 2% near -18. Shown is part of a subset that was picked to be rich in the lowest values. Activity calls are given as the source filed them.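 How the source made its calls: active means inhibition of at least 40% at 10 µM; inconclusive means no clear call, values can overlap the other calls; inactive means the rest.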

The assay deals with Sulfhydryl oxidase 1 (Homo sapiens) (UniProt O00391). Briefly: human QSOX1 sulfhydryl oxidase inhibition – biochemical, ROS-Glo luminescence, single concentration, confirmation (AID 1347421).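 Further: 0% = DMSO wells with enzyme and 100% = wells lacking QSOX1 enzyme.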 The conditions noted are these: recombinant hQSOX1, RNase A substrate, ROS-Glo H2O2 luminescence; at 10 µM.
Sulfhydryl oxidase 1 (Homo sapiens), sequence (O00391 whole entry, looked up): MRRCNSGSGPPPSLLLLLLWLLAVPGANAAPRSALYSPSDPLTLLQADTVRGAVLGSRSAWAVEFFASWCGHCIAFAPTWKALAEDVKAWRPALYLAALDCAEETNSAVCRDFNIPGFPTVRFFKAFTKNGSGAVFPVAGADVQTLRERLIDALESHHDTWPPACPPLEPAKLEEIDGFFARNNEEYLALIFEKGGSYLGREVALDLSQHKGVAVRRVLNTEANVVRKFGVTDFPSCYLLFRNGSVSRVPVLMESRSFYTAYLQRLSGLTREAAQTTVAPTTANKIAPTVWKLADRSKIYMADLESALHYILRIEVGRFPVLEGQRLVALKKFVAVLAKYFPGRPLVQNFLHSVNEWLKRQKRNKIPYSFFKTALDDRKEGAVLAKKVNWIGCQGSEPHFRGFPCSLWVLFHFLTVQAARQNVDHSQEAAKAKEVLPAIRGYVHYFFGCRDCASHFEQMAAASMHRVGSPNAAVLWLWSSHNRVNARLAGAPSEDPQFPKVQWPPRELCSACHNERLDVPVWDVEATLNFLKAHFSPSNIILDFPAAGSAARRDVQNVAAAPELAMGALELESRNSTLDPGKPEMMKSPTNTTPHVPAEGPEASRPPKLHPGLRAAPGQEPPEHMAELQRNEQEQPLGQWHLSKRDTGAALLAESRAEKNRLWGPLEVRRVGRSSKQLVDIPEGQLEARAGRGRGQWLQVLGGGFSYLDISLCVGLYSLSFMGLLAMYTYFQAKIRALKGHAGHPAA
Consider `O=C(c1ccc(-c2ccccc2)cc1)C1CCCN(C(=O)CN2C(=O)CSC2=O)C1` (stereo unspecified), for which the activity was 5.7%.

On to `CCCCNC(=O)N1CCN(Cc2ccccc2Cl)CC1`, for which the activity is -7% (inactive).

As for `CS(=O)(=O)c1cccc(S(=O)(=O)NC2CCCC2)c1`, the activity was 7%.

Take `COc1cc(C(=O)NC2CCCCC2)ccc1OC1CCN(C(C)=O)CC1`: the activity amounted to 3.4%.

In the case of `Cc1noc(C)c1CC(=O)N1CCCC(CCC(=O)N(C)CCc2ccccn2)C1` (stereo unspecified), the activity is 5.3%.

On to `CC(C)(CO)NC(=O)CC(c1ccccc1)c1ccc(Cl)cc1` (stereo unspecified), for which the activity stood at 0.5%.

For the compound `COCc1ccc(C(=O)N2CCC(CCC(=O)NCc3cccnc3)CC2)o1`, the activity stood at 4.1%.

Take `COc1ccccc1CCN1CCC(CN(C)C(=O)c2cscn2)CC1`: the activity is -1.8% (inactive).

With `CCn1cc(-c2nc(-c3ccccn3)no2)cn1`, the activity was 44.4% (active).

Consider `c1ccc(Cc2nn3c(-c4ccco4)nnc3s2)cc1`, for which the activity was -5.1% (inactive).

In the case of `COCC(=O)Nc1ccc(S(=O)(=O)N2CCCC(C)C2)cc1` (stereo unspecified), the activity was 7.5%.

As to `CCn1c(CN2CCCC2)nc2ccccc21`, the activity is -5.8% (inactive).

On to `CCS(=O)(=O)c1ncc(CN(C)CC(O)c2ccccc2)n1Cc1ccccc1` (stereo unspecified), for which the activity came out at 6.9%.

In the case of `COc1ccc(S(=O)(=O)N2CCCC(C(=O)NC3CC3)C2)cc1OC` (stereo unspecified), the activity was -18.9% (inactive).

For the compound `O=C(NCCCn1nnc2ccccc21)C1CCC(=O)N(CCN2CCOCC2)C1` (stereo unspecified), the activity is -0.4% (inactive).

Take `Cc1cc(Oc2ccccc2)nc(Oc2ccc(=O)n(-c3ccccc3)n2)n1`: the activity was -9.1% (inactive).

As to `CCN1CCN(c2ncc3c(n2)CC(c2ccc(OC)c(OC)c2)CC3=O)CC1` (stereo unspecified), the activity is -19% (inactive).

For `Cc1ccc(NC(=O)CN2CCc3ccccc3C2)cc1`, the activity is -21.7% (inactive).

Regarding `O=C(CCc1ccsc1)N1CCOC(Cc2ccccc2Cl)C1` (stereo unspecified), the activity worked out at 20.5%.

Regarding `C=CCC(=O)N(CCOC)CC1CCCN(C2Cc3ccccc3C2)C1` (stereo unspecified), the activity came out at 6.2%.

Regarding `Fc1ccc(C2(c3noc(-c4cn[nH]c4)n3)CCOC2)cc1` (stereo unspecified), the activity is 2.1%.

Take `O=C(Nc1cccc(-n2cnnn2)c1)C1CCCN1CCCC(F)(F)F` (stereo unspecified): the activity is -2.9% (inactive).

Turning to `Cc1ccc(C(=O)N2CCC3(CCCN(Cc4ccc(F)c(F)c4)C3=O)C2)cn1` (stereo unspecified), the activity is 3.9%.

On to `CN(C)C(=O)Nc1ccc2c(c1)CCC2`, for which the activity is -6.3% (inactive).

Regarding `O=C(O)c1ccc(S(=O)(=O)N2CCSCC2)cc1`, the activity is -3% (inactive).

`CCN(CC)CC(=O)N1CCOC(Cc2ccccc2Cl)C1` (stereo unspecified): the activity worked out at 2.5%.

For the compound `COc1ccc(S(=O)(=O)N2CCCC2)cc1N(C)S(C)(=O)=O`, the activity was -11% (inactive).

In the case of `COc1cccc(CNCc2ccc(F)cc2)c1`, the activity was -17.7% (inactive).

`COc1cccc(CN2CCCC3(CCN(Cc4ccccn4)C3)C2)c1OC` (stereo unspecified): the activity is 7.4%.

In the case of `COc1ccc2oc3nc(=O)c4ccccc4c-3cc2c1`, the activity was -123% (inactive).

On to `c1ccc(CCCc2nn3c(-c4cccnc4)nnc3s2)cc1`, for which the activity worked out at 3%.

In the case of `O=C1N(CC2CCCCC2)CCCC1(O)CN1CCCOCC1` (stereo unspecified), the activity came out at 4.1%.

For the compound `CCN(CC)C(=O)NCc1ccc2c(c1)OCO2`, the activity was -18.4% (inactive).

On to `CN(C)S(=O)(=O)c1ccc(CCC(=O)N2CCOCC2)cc1`, for which the activity is 1.9%.

As for `COCCN1CCCC(O)(CN2CCCCCC2)C1=O` (stereo unspecified), the activity was 10.4%.

As for `Cc1ccc(S(=O)(=O)N2CCC(C(=O)N3CCN(c4ccccn4)CC3)CC2)cc1`, the activity is -18.7% (inactive).

In the case of `COc1cccc(NC(=O)CCC2CCN(C(=O)CCc3cnccn3)CC2)c1`, the activity was -0.4% (inactive).

For the compound `O=C(CC1C(=O)NCCN1Cc1cccnc1)NCCCn1ccc2ccccc21` (stereo unspecified), the activity came to 3.3%.

For the compound `COc1ccc(N2CCN(C(=O)c3cccc(-n4cnnc4)c3)CC2)cc1`, the activity was -22.3% (inactive).

Turning to `CC(C)CCCC1CN(C2CCN(Cc3ccccn3)CC2)CCO1` (stereo unspecified), the activity was 5.9%.

For `COc1ccccc1C(=O)C1CCCN(Cc2ccc(OCCO)cc2)C1` (stereo unspecified), the activity was determined as 1.5%.

Regarding `CCN(CC1CCCO1)C(=O)C1CCN(C2CCN(Cc3ccccc3C)CC2)CC1` (stereo unspecified), the activity was found to be 9.1%.

`CC(C)CCCC1CN(Cc2ncc[nH]2)CCO1` (stereo unspecified): the activity turned out to be 5.8%.

For `COc1cccc(CN2CCCC(NCc3ccc4nonc4c3)C2)c1` (stereo unspecified), the activity is -3.2% (inactive).

`c1ccc(-c2nn3c(-c4ccco4)nnc3s2)nc1`: the activity was -4.2% (inactive).

For `O=C(NC(=O)N1CCCC1)c1ccc(Cl)cc1`, the activity is -2.8% (inactive).

Take `CC(C)Oc1ccc(NC(=O)CCN2C(=O)c3ccccc3C2=O)cc1`: the activity turned out to be 0.6%.

As for `CSCc1ccc(C(=O)N2CCC3(CCCN(CC(C)(C)C)C3)C2)o1` (stereo unspecified), the activity was -0.7% (inactive).

Take `O=C(Nc1ccccc1)N1CCN(c2nsc3ccccc23)CC1`: the activity was -22.1% (inactive).

Take `Cc1ccc(S(=O)(=O)CC(=O)N2CCN(c3ccccc3)CC2)cc1`: the activity was -17% (inactive).

In the case of `COc1ccccc1/C=C/CN1CCNC(=O)C1CC(=O)NCCOc1cccnc1` (stereo unspecified), the activity is -2% (inactive).

As to `COc1ccc(N2CCN(C(=O)c3ccc(-n4cnnc4)cc3Cl)CC2)cc1`, the activity is -13.7% (inactive).

In the case of `CCN(CC)C(=O)NCc1ccccn1`, the activity is -15.1% (inactive).

In the case of `NC(=O)COc1ccc(S(=O)(=O)N2CCOCC2)cc1`, the activity was -13.3% (inactive).

For `CCN1CCN(CC(O)COc2cccc(CNCCCSC)c2)CC1` (stereo unspecified), the activity worked out at 9.1%.

Take `CCN(CC)S(=O)(=O)Cc1ccccc1Cl`: the activity is -19.9% (inactive).

In the case of `O=C(CN1CCCCCC1)Nc1ccc(Cl)cc1`, the activity was -10% (inactive).

In the case of `CC(C)Oc1cccc(C(=O)Nc2ccc3[nH]c(=O)[nH]c3c2)c1`, the activity amounted to 5.2%.

With `O=C(Nc1cccc(-n2cccn2)c1)C1CCCN1Cc1cnc[nH]1` (stereo unspecified), the activity was -25.6% (inactive).

As for `COc1cc(CNCc2ccc(F)cc2)ccc1OCC(O)CN1CCOCC1` (stereo unspecified), the activity was found to be 2.4%.

Consider `COCCCNc1nc2nonc2nc1N(C)CCN1CCOCC1`, for which the activity was -1.4% (inactive).

In the case of `Cc1cc(N2CCN(C(=O)c3cn(Cc4ccccc4F)nn3)CC2)cc(C)n1`, the activity is 2.1%.

Take `O=C1COc2ccc(S(=O)(=O)N3CCc4ccccc43)cc2N1`: the activity came out at 2.6%.

Consider `CCOC(=O)C1(CCCc2ccccc2)CCN(C(=O)CCn2cnnn2)CC1`, for which the activity is 0.6%.

Consider `Cc1ccc(S(=O)(=O)N2CCN(c3ccccc3)CC2)cc1C(N)=O`, for which the activity is 1.7%.

Take `CCCn1c(=O)c2c(nc3n2CCN3Cc2ccco2)n(C)c1=O`: the activity was -9.9% (inactive).

As for `COc1ccc(CNCCCSC)cc1OCC(O)CN(C)C(C)C` (stereo unspecified), the activity was 3.5%.

For `COc1cc(C)nc(NC(=O)Nc2cccc(Cl)c2)n1`, the activity is -2.3% (inactive).

With `Cc1cccc(S(=O)(=O)NCC2CCN(c3cnn(C)c(=O)c3)C2)c1` (stereo unspecified), the activity amounted to 5.8%.

As for `CC(C)(C)NC(=O)CN1C(=O)CCC1=O`, the activity was -0.4% (inactive).

For `Cc1cccc(N2CCN(CC(=O)Nc3ccc(S(N)(=O)=O)cc3)CC2)c1C`, the activity is -11.2% (inactive).

For `COc1ccc(C(=O)C2CCCN(Cc3ccc4cc(F)ccc4n3)C2)cc1OC` (stereo unspecified), the activity stood at 1.1%.

For `CC(C)Cc1ccc(CN2CCCC(NC3CCN(C)CC3)C2)cc1` (stereo unspecified), the activity is -2.5% (inactive).

For `COc1ccc(NC(=O)NC2CC(=O)N(CC(C)(C)C)C2)c(OC)c1` (stereo unspecified), the activity is -1.6% (inactive).

As to `CC(=O)Nc1ccc(S(=O)(=O)N2CCN(C(=O)N3CCCCCC3)CC2)cc1`, the activity was -1.3% (inactive).

Take `C=C(C)CN(CC)C(=O)c1cc(COc2ccc(-n3cncn3)cc2)on1`: the activity turned out to be 9.4%.

On to `CC(C)Oc1cccc(NC(=O)Nc2ccccc2)c1`, for which the activity was 6.3%.

Consider `Cc1nc(CC(=O)N2CCCC(CCC(=O)N3CCN(c4ccccn4)CC3)C2)cs1` (stereo unspecified), for which the activity was -2.5% (inactive).

Turning to `Cc1ccccc1CC(=O)NCC(C)C`, the activity is -16% (inactive).

As to `O=C(c1cc(S(=O)(=O)N2CCOCC2)c(Cl)cc1Cl)N1CCSCC1`, the activity was -18.4% (inactive).

For the compound `NC(=O)C1CCCN(Cc2cn(-c3ccccc3)nc2-c2ccc3c(c2)OCO3)C1` (stereo unspecified), the activity was -1.5% (inactive).

As for `O=C1CCCN1CCCNCc1cccc(OCC(O)CN2CCCCCC2)c1` (stereo unspecified), the activity came out at 5.6%.

For `COc1ccc(C(C)(C)NC(=O)C2CCC(=O)N(Cc3ccccc3F)C2)cc1OC` (stereo unspecified), the activity is -0.6% (inactive).

For the compound `CCC(=O)Oc1ccc(-c2nc(-c3cccc(OC)c3)no2)cc1`, the activity is 86.9% (active).

Consider `CCN1CCCC1CN(CC1CCN(CCOC)CC1)C(=O)CCc1ccc(=O)[nH]n1` (stereo unspecified), for which the activity turned out to be 6.9%.

For the compound `COc1ccc(N2CCN(C3CCCN(Cc4nc5ccccc5nc4C)C3)CC2)cc1` (stereo unspecified), the activity is 7.9%.

As for `CC(=O)Nc1cccc(C(=O)N2CCN(c3ccccc3)CC2)c1`, the activity was found to be 5.9%.

Take `NCc1ccccc1SC1=[C+]C=C[C+]=C1CN1CCOCC1`: the activity was -11.3% (inactive).

With `Cc1nonc1CC(=O)N1CCC(CCC(=O)N2CCN(c3ccccc3)CC2)CC1`, the activity stood at 11.2%.

As to `CN(CCc1ccccn1)C(=O)CCC1CCCN(C(=O)Cc2cccnc2)C1` (stereo unspecified), the activity turned out to be 4.4%.

`OCC1CCN(C2CCCN(Cc3cccc(OC4CCCC4)c3)C2)CC1` (stereo unspecified): the activity came out at 7%.

On to `O=C(CSc1nnc(-c2ccco2)o1)Nc1ccc(Br)cc1`, for which the activity was determined as 2.3%.

As to `OC(COc1ccccc1CNCCc1ccccn1)CN1CCSCC1` (stereo unspecified), the activity turned out to be 5.9%.

Take `Cc1cc(S(=O)(=O)n2ccnc2)c(C)c(C)c1C`: the activity was -0.1% (inactive).

Regarding `CCSCCn1ncc(N2CCNCC2)cc1=O`, the activity came out at 1.4%.

Consider `O=C(NCC(c1ccc(F)cc1)N1CCCC1)c1cn(CCN2CCOCC2)nn1` (stereo unspecified), for which the activity stood at 2.4%.

In the case of `COc1ccc(C(C)N(C)Cc2nc(-c3ccc(OC)cc3OC)oc2C)cc1` (stereo unspecified), the activity was found to be 5.7%.

As to `Cc1nc(SCC(=O)N2CCN(c3ccccc3)CC2)nc2c1CCCC2`, the activity is -19.5% (inactive).

Turning to `Cc1cnc(C)c(N2C[C@H]3OC(=O)N(C4CCCC4)[C@H]3C2)n1`, the activity came to 7.1%.

As to `CCN1CCCC1CNC(=O)CCC1CCN(Cc2cc(OC)c3c(c2)OCO3)CC1` (stereo unspecified), the activity came to 0.6%.

On to `Cc1ccccc1C(=O)Nc1c(Cl)ccc2nsnc12`, for which the activity is 0.9%.

`O=C(CN1C(=O)CCNC1=O)N1CCC(OCc2ccccc2)CC1`: the activity amounted to 2.9%.

With `CC(C)NC(=O)C1CCN(C2CCN(C3CCSCC3)CC2)CC1`, the activity was found to be 0.2%.

As to `Cc1occc1-c1nnc2n1N=C(c1ccccc1)CS2`, the activity is -19.7% (inactive).

As to `COCCN1C(=O)C(=O)/C(=C(\O)c2ccc(OC)cc2C)C1c1cccnc1` (stereo unspecified), the activity was -3% (inactive).

As for `CC(=O)Oc1ccc(/C=C/c2ccc3ccccc3n2)cc1Cl`, the activity is 55.2% (active).
